Results reported in PubChem BioAssay AID1159580 (chemical genetic matrix, 2015).
Values joined by “and” are separate entries in the source; they are usually repeats but may differ in a detail not shown here. Equal values may be shown once. Out of some 5,500 compounds screened, about 2,000 (36%) were called active. Not shown: some 18% with an inconclusive outcome. Rule as the data show it: active = normalized growth mostly below about 0.91 (no sharp cut-off); inconclusive = no clear call, values can overlap the other calls; inactive = mostly above about 0.92. This is one part of the list.

Experiment: chemical genetic growth profiling, strain panel (AID 1159580);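 also: tested at 20 µM; growth read once vehicle control cultures reached saturation at 30 °C; 1 = growth at the plate median or of vehicle wells; lower values mean less growth of the strain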
Settings: S. cerevisiae deletion strains, growth OD

COc1ccc(-c2coc3c(O)c(OC)ccc3c2=O)cc1
normalized growth (locus YAL021C, strain ccr4, stronger effect = lower value): 0.907 (inactive) | normalized growth (locus YAL026C, strain drs2, stronger effect = lower value): 0.944 (inactive) | normalized growth (locus YAL030W, strain snc1, stronger effect = lower value): 0.966 (inactive) | normalized growth (locus YBL061C, strain skt5, stronger effect = lower value): 0.983 (inactive) | normalized growth (locus YBR009C, strain hhf1, stronger effect = lower value): 0.887 (active) | normalized growth (locus YBR021W, strain FUR4, stronger effect = lower value): 0.818 (active) | normalized growth (locus YBR023C, strain chs3, stronger effect = lower value): 0.887 (active) | normalized growth (locus YBR171W, strain sec66, stronger effect = lower value): 0.957 (inactive) | normalized growth (locus YBR229C, strain ROT2, stronger effect = lower value): 0.905 (active) | normalized growth (locus YBR231C, strain swc5, stronger effect = lower value): 0.893 (active) | normalized growth (locus YBR279W, strain paf1, stronger effect = lower value): 0.977 (inactive) | normalized growth (locus YCL011C, strain gbp2, stronger effect = lower value): 0.927 (inactive) | normalized growth (locus YCL016C, strain dcc1, stronger effect = lower value): 0.877 (active) | normalized growth (locus YCL029C, strain bik1, stronger effect = lower value): 0.914 (inactive) | normalized growth (locus YCL069W, strain vba3, stronger effect = lower value): 0.945 (inactive) | normalized growth (locus YCR088W, strain abp1, stronger effect = lower value): 0.973 (inactive) | normalized growth (locus YDL005C, strain med2, stronger effect = lower value): 1.01 (inactive) | normalized growth (locus YDL035C, strain GPR1, stronger effect = lower value): 0.874 (inactive) | normalized growth (locus YDL040C, strain nat1, stronger effect = lower value): 0.987 (inactive) | normalized growth (locus YDL074C, strain BRE1, stronger effect = lower value): 0.786 (inactive) | normalized growth (locus YDL101C, strain DUN1, stronger effect = lower value): 0.932 (inactive) | normalized growth (locus YDL185W, strain tfp1, stronger effect = lower value): 0.888 (active) | normalized growth (locus YDL192W, strain arf1, stronger effect = lower value): 0.837 (active) | normalized growth (locus YDR001C, strain nth1, stronger effect = lower value): 1 (inactive) | normalized growth (locus YDR069C, strain doa4, stronger effect = lower value): 1 (inactive) | normalized growth (locus YDR101C, strain arx1, stronger effect = lower value): 0.863 (active) | normalized growth (locus YDR137W, strain rgp1, stronger effect = lower value): 0.696 (active) | normalized growth (locus YDR159W, strain sac3, stronger effect = lower value): 0.797 (active) | normalized growth (locus YDR162C, strain NBP2, stronger effect = lower value): 0.755 (active) | normalized growth (locus YDR195W, strain ref2): 1.01 (inactive) | normalized growth (locus YDR297W, strain sur2, stronger effect = lower value): 0.967 (inactive) | normalized growth (locus YDR318W, strain mcm21, stronger effect = lower value): 0.871 (active) | normalized growth (locus YDR334W, strain swr1, stronger effect = lower value): 0.96 (inactive) | normalized growth (locus YDR335W, strain msn5, stronger effect = lower value): 0.93 (inactive) | normalized growth (locus YDR388W, stronger effect = lower value): 0.944 (inactive) | normalized growth (locus YDR392W, strain spt3, stronger effect = lower value): 0.383 (active) | normalized growth (locus YDR502C, strain sam2, stronger effect = lower value): 0.936 (inactive) | normalized growth (locus YEL003W, strain gim4, stronger effect = lower value): 0.944 (inactive) | normalized growth (locus YEL037C, strain rad23, stronger effect = lower value): 0.959 (inactive) | normalized growth (locus YEL061C, strain CIN8 (second series), stronger effect = lower value): 0.963 (inactive) | normalized growth (locus YEL061C, strain CIN8, stronger effect = lower value): 0.931 (inactive) | normalized growth (locus YER015W, strain faa2, stronger effect = lower value): 0.939 (inactive) | normalized growth (locus YER016W, strain bim1, stronger effect = lower value): 0.966 (inactive) | normalized growth (locus YER110C, stronger effect = lower value): 0.904 (inactive) | normalized growth (locus YER111C, strain swi4, stronger effect = lower value): 0.993 (inactive) | normalized growth (locus YER155C, strain BEM2 (second series), stronger effect = lower value): 0.54 (active) | normalized growth (locus YER155C, strain BEM2, stronger effect = lower value): 0.942 (inactive) | normalized growth (locus YER167W, strain BCK2, stronger effect = lower value): 0.87 (active) | normalized growth (locus YFR010W, strain ubp6, stronger effect = lower value): 1 (inactive) | normalized growth (locus YGL078C, strain dbp3, stronger effect = lower value): 0.959 (inactive) | normalized growth (locus YGL086W, strain mad1, stronger effect = lower value): 0.862 (active) | normalized growth (locus YGL167C, strain pmr1, stronger effect = lower value): 0.976 (inactive) | normalized growth (locus YGL173C, strain kem1, stronger effect = lower value): 0.97 (inactive) | normalized growth (locus YGL227W, strain vid30, stronger effect = lower value): 0.983 (inactive) | normalized growth (locus YGL240W, strain doc1, stronger effect = lower value): 0.851 (active) | normalized growth (locus YGL248W, strain PDE1, stronger effect = lower value): 0.906 (inactive) | normalized growth (locus YGL253W, strain hxk2, stronger effect = lower value): 0.954 (inactive) | normalized growth (locus YGR135W, strain pre9, stronger effect = lower value): 0.916 (inactive) | normalized growth (locus YGR252W, strain gcn5, stronger effect = lower value): 0.781 (inactive) | normalized growth (locus YHR013C, strain ard1, stronger effect = lower value): 0.966 (inactive) | normalized growth (locus YHR027C, strain rpn1, stronger effect = lower value): 0.98 (inactive) | normalized growth (locus YHR030C, strain SLT2, stronger effect = lower value): 0.943 (inactive) and 1.02 (inactive) | normalized growth (locus YHR079C, strain IRE1 (second series), stronger effect = lower value): 0.955 (inactive) | normalized growth (locus YHR079C, strain IRE1, stronger effect = lower value): 1.01 (inactive) | normalized growth (locus YHR094C, strain hxt1, stronger effect = lower value): 0.941 (inactive) | normalized growth (locus YHR129C, strain ARP1, stronger effect = lower value): 0.907 (active) | normalized growth (locus YHR142W, strain chs7, stronger effect = lower value): 0.832 (active) | normalized growth (locus YHR200W, strain rpn10, stronger effect = lower value): 0.902 (active) | normalized growth (locus YIL066C, strain RNR3, stronger effect = lower value): 0.757 (active) | normalized growth (locus YIL073C, strain SPO22, stronger effect = lower value): 0.824 (inactive) | normalized growth (locus YIL125W, strain kgd1, stronger effect = lower value): 0.948 (inactive) | normalized growth (locus YIR030C, strain dcg1, stronger effect = lower value): 0.944 (inactive) | normalized growth (locus YJL092W, strain hpr5, stronger effect = lower value): 0.982 (inactive) | normalized growth (locus YJL095W, strain BCK1 (second series), stronger effect = lower value): 0.959 (inactive) | normalized growth (locus YJL095W, strain BCK1, stronger effect = lower value): 0.757 (active) and 1 (inactive) | normalized growth (locus YJL115W, strain asf1, stronger effect = lower value): 0.943 (inactive) | normalized growth (locus YJL129C, strain trk1, stronger effect = lower value): 0.731 (active) | normalized growth (locus YJL134W, strain LCB3, stronger effect = lower value): 0.937 (inactive) | normalized growth (locus YJL154C, strain vps35, stronger effect = lower value): 0.974 (inactive) | normalized growth (locus YJL164C, strain tpk1, stronger effect = lower value): 0.941 (inactive) | normalized growth (locus YJL166W, strain qcr8, stronger effect = lower value): 0.828 (active) | normalized growth (locus YJL168C, strain set2, stronger effect = lower value): 0.954 (inactive) | normalized growth (locus YJL187C, strain SWE1 (second series), stronger effect = lower value): 0.904 (inactive) | normalized growth (locus YJR066W, strain TOR1, stronger effect = lower value): 0.959 (inactive)
